Source: PubChem BioAssay
Active and inactive are the calls of the source.

Key:
[1] = E. coli DRC41 culture turbidity changes, primary screen, E. coli filamentation inducer project, strain DRC41, OD650, 48 h (AID 1152);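 note: E. coli MC1000 strain DRC41 lacking acrAB efflux pump and sulA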; details: E. coli DRC41 (acrAB sulA), higher = more signal, called active from +8 up or from −8 down
[2] = small-molecule binders of probe aLefty1, primary screen, biochemical, small-molecule microarray, 635/667 nm fluorescence (AID 1153); details: higher = more signal;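 note: score merges spot fluorescence with signal-to-noise ratio from the scanned slide images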
[3] = PSAC antagonists in infected red cells, primary screen, cell-based, P. falciparum Indochina, OD700, 1 h (AID 1154); details: P. falciparum Indochina infected RBC osmotic lysis, higher = more signal, called active from +8 up or from −8 down
[4] = PSAC antagonists in infected red cells, primary screen, cell-based, P. falciparum Indochina, OD700, 2 h (AID 1155);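 note: lysis reports solute entry through the parasite surface anion channel PSAC; channel blockers reduce lysis of infected cells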; details: P. falciparum Indochina infected erythrocytes, osmotic lysis OD700; higher = more signal, called active from +8 up or from −8 down
[5] = osmotic lysis modulators in infected erythrocytes, primary screen, PSAC antagonist project, cell-based, P. falciparum Indochina, OD700, 3 h (AID 1156); details: higher = more signal, called active from +8 up or from −8 down
[6] = PSAC antagonists in infected red cells, primary screen, cell-based, P. falciparum Indochina, OD700, 18 h (AID 1157); details: P. falciparum Indochina infected erythrocytes, osmotic lysis OD700, 18 h; higher = more signal, called active from +8 up or from −8 down
[7] = modulators of S6 phosphorylation in cells, primary screen, cell-based, A549, cytoblot, luminescence, serum-stimulated (AID 1158); details: A549 phospho-S6 cytoblot, 5 h, higher = more signal;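 note: serum-stimulated A549 lung adenocarcinoma cells; signal is phosphorylated S6 detected by cytoblot immunostaining with HRP secondary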
[8] = target: NADPH oxidase 2 (Homo sapiens) (UniProt P04839); experiment: NOX2-dependent H2O2 signal modulators, primary screen, NOX inhibitor project, cell-based, HEK293-NOX2, PMA-stimulated, Amplex Red fluorescence (AID 1159); details: 45 min, higher = more signal, called active from +8 up or from −8 down; note: test concentration not given here
[9] = target: NADPH oxidase 4 (Homo sapiens) (UniProt Q9NPH5); experiment: NOX4-dependent H2O2 signal modulators, primary screen, NOX inhibitor project, cell-based, HEK293-NOX4, tetracycline-induced, Amplex Red fluorescence (AID 1160); details: 45 min, higher = more signal, called active from +8 up or from −8 down
[10] = target: NADPH oxidase 5 (Homo sapiens) (UniProt Q96PH1); experiment: NOX5-dependent H2O2 signal modulators, primary screen, NOX inhibitor project, cell-based, HEK293-NOX5, Amplex Red fluorescence (AID 1161); details: HEK293-NOX5, ionomycin, 45 min, higher = more signal
[11] = A549 cell viability effects, profiling panel, calcein-AM fluorescence, 48 h, basal (AID 1162); details: higher = more signal; note: test concentration not given here
[12] = adipocyte viability effects, profiling panel, cell-based, 3T3-L1 adipocytes, calcein-AM fluorescence, 48 h, basal (AID 1163); details: 3T3-L1 adipocytes viability, higher = more signal; note: test concentration not given here
[13] = HepG2 cell viability effects, profiling panel, calcein-AM fluorescence, 48 h, basal (AID 1164); details: higher = more signal; note: test concentration not given here
[14] = MM1S cell viability effects, profiling panel, calcein-AM fluorescence, 48 h, basal (AID 1165); details: higher = more signal;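 note: viability of MM1S multiple myeloma cells under basal unstimulated conditions; test concentration not given here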
[15] = basal RPMI8226 viability, no added stimulus, profiling panel, cell-based, calcein-AM fluorescence, 48 h, PK04 Diversity Set (AID 1166); details: RPMI8226 myeloma viability, higher = more signal;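 note: cells grown under basal conditions without added stimulus; test concentration not given here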
[16] = basal HepG2 mitochondrial membrane potential changes, profiling panel, cell-based, JC-1 fluorescence, 24 h, 100 nL compound (AID 1167); details: higher = more signal; note: test concentration not given here
[17] = basal 3T3-L1 adipocyte mitochondrial potential changes, profiling panel, cell-based, JC-1 fluorescence, 3T3-L1 adipocytes, 24 h, 100 nL compound (AID 1168); details: JC-1 mitochondrial fluorescence, higher = more signal, called active from +8 up or from −8 down; note: test concentration not given here
[18] = basal RPMI8226 mitochondrial membrane potential changes, profiling panel, cell-based, JC-1 fluorescence, 24 h, 100 nL compound (AID 1169); details: RPMI8226 myeloma, JC-1 mitochondrial potential fluorescence, higher = more signal; note: test concentration not given here
[19] = basal MM1S mitochondrial membrane potential changes, profiling panel, cell-based, JC-1 fluorescence, 24 h, 100 nL compound (AID 1170); details: higher = more signal; note: test concentration not given here
[20] = A549 lung cancer cell viability effects, profiling panel, resazurin fluorescence, 24 h, PK04 Diversity Set (AID 1171); details: higher = more signal, called active from +8 up or from −8 down; note: test concentration not given here

NADPH oxidase 5 (Homo sapiens), sequence (Q96PH1 whole entry, looked up): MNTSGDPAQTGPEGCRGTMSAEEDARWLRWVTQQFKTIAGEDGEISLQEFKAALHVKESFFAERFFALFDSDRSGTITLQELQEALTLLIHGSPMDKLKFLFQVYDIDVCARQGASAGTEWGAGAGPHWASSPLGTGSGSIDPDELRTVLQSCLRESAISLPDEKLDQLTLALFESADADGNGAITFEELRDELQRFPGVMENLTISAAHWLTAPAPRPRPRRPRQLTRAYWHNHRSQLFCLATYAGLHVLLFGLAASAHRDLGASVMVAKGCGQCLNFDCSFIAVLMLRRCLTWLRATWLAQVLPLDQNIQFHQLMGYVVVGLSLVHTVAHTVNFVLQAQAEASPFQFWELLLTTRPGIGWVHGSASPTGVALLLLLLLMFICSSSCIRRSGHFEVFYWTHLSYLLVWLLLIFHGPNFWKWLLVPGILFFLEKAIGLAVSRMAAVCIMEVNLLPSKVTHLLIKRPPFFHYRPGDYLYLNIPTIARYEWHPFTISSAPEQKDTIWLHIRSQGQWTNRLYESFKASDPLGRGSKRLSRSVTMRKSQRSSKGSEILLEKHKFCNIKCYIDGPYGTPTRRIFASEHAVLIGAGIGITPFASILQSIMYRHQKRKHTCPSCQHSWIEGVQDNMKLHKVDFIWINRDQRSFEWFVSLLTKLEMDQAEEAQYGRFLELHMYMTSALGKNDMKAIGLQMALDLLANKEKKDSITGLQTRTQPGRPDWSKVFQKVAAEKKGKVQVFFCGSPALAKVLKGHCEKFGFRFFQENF
NADPH oxidase 4 (Homo sapiens), sequence (Q9NPH5 whole entry, looked up): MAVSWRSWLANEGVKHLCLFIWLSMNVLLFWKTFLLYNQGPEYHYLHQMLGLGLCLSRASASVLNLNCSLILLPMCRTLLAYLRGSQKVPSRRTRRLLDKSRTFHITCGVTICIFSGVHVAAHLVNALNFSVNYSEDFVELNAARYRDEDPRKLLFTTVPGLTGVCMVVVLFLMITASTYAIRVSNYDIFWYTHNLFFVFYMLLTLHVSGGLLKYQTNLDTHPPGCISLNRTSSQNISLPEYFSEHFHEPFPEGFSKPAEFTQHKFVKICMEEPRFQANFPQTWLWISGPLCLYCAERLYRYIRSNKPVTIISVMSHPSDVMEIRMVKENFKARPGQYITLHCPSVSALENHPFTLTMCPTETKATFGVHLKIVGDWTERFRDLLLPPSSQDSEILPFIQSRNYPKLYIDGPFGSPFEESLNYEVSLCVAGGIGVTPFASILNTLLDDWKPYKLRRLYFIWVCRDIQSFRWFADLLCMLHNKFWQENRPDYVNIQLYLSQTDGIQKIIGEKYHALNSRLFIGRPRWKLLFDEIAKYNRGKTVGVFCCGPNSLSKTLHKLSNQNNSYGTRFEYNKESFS
NADPH oxidase 2 (Homo sapiens), sequence (P04839 whole entry, looked up): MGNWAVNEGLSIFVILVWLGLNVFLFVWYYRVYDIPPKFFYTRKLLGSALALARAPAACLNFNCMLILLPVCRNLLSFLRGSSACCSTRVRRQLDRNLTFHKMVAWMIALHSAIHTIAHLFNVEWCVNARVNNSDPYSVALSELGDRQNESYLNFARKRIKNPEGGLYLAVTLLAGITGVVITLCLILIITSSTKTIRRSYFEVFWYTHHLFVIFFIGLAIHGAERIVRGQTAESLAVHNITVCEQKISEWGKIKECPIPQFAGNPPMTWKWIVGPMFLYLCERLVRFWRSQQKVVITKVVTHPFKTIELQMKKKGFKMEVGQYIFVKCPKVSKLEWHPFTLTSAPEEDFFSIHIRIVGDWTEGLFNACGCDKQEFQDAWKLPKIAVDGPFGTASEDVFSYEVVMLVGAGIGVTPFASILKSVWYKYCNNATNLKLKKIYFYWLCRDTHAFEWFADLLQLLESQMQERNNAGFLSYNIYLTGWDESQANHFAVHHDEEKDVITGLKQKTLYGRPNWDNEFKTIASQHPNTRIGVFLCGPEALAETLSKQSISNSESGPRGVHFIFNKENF

CC(=O)OC[C@H]1O[C@@H](ON=C(C)CCN2CCc3nc(-c4ccccc4)c(-c4ccccc4)cc3C2)[C@H](OC(C)=O)[C@@H](OC(C)=O)[C@@H]1OC(C)=O
z-score [1]: -1.59 (inactive)
composite z-score [2]: 0.0355
z-score [3]: 1.12 (inactive)
z-score [4]: 0.327 (inactive)
z-score [5]: 0.993 (inactive)
z-score [6]: 0.465 (inactive)
z-score [7]: -0.225
z-score [8]: -1.13 (inactive)
z-score [9]: 0.55 (inactive)
z-score [10]: -3.13
z-score [11]: -0.21
z-score [12]: 0.565
z-score [13]: 0.69
z-score [14]: -0.0213
z-score [15]: -0.162
z-score [16]: 1.11
z-score [17]: -1.19 (inactive)
z-score [18]: -0.522
z-score [19]: 0.231
z-score [20]: -0.282 (inactive)

CCOC(=O)[C@H](Cc1ccccc1)NC(=O)CCC1CC(OC(=O)NCc2ccc3c(c2)OCO3)CC2(CCCC(COC(=O)NCc3cccc(C(F)(F)F)c3)O2)O1 (stereo not given in full)
z-score [1]: -0.667 (inactive)
composite z-score [2]: 0.138
z-score [3]: -0.272 (inactive)
z-score [4]: -1.05 (inactive)
z-score [5]: -0.106 (inactive)
z-score [6]: -1.37 (inactive)
z-score [7]: 2.74
z-score [8]: -0.661 (inactive)
z-score [9]: -1.35 (inactive)
z-score [10]: -0.999
z-score [11]: 0.46
z-score [12]: 1.24
z-score [13]: -0.526
z-score [14]: 0.706
z-score [15]: -2.18
z-score [16]: 2.06
z-score [17]: -0.56 (inactive)
z-score [18]: 0.918
z-score [19]: -0.622
z-score [20]: -0.0224 (inactive)

CC(C)=CCCC(C)=CCON=C1[C@H]2CCn3c(=O)n(C)c(=O)n3[C@H]2[C@H](O)[C@@H]2O[C@H]12
z-score [1]: 0.459 (inactive)
composite z-score [2]: -0.115
z-score [3]: 0.306 (inactive)
z-score [4]: 0.197 (inactive)
z-score [5]: 0.0128 (inactive)
z-score [6]: 0.0078 (inactive)
z-score [7]: -0.48
z-score [8]: -2.6 (inactive)
z-score [9]: 0.0699 (inactive)
z-score [10]: 0.43
z-score [11]: 0.717
z-score [12]: -0.326
z-score [13]: 1.11
z-score [14]: 0.114
z-score [15]: -0.183
z-score [16]: 0.46
z-score [17]: -0.14 (inactive)
z-score [18]: -0.2
z-score [19]: -0.731
z-score [20]: -0.83 (inactive)

CN(C)CCCNC(=O)[C@@H]1c2ccccc2C(=O)N(Cc2cc(F)cc(C(F)(F)F)c2)[C@H]1c1ccc(CO)cc1
z-score [1]: -0.72 (inactive)
composite z-score [2]: -0.0818
z-score [3]: 1.88 (inactive)
z-score [4]: 0.382 (inactive)
z-score [5]: 2.38 (inactive)
z-score [6]: 0.745 (inactive)
z-score [7]: 0.269
z-score [8]: 0.547 (inactive)
z-score [9]: -0.0177 (inactive)
z-score [10]: -2.19
z-score [11]: -0.276
z-score [12]: 0.239
z-score [13]: -0.318
z-score [14]: 0.137
z-score [15]: 0.606
z-score [16]: 1.3
z-score [17]: -0.557 (inactive)
z-score [18]: 0.735
z-score [19]: -0.195
z-score [20]: 0.0923 (inactive)

COc1ccc(COC(=O)NN=C2C[C@@H](O)[C@@H](O)[C@@H]3[C@@H]4C(=O)N(Cc5ccc6c(c5)OCO6)C(=O)[C@@H]4CC[C@@H]23)cc1
z-score [1]: 0.306 (inactive)
composite z-score [2]: 1.15
z-score [3]: 11.8 (active)
z-score [4]: 0.801 (inactive)
z-score [5]: 0.819 (inactive)
z-score [6]: -1.17 (inactive)
z-score [7]: 1.27
z-score [8]: -0.377 (inactive)
z-score [9]: 0.343 (inactive)
z-score [10]: 0.964
z-score [11]: 0.378
z-score [12]: 1.11
z-score [13]: -0.273
z-score [14]: -0.652
z-score [15]: -0.0219
z-score [16]: 0.621
z-score [17]: 1.04 (inactive)
z-score [18]: -0.3
z-score [19]: -1.61
z-score [20]: 0.0201 (inactive)

CC(=O)OC[C@H]1O[C@H](CCON=C[C@@H](C)[C@H](OCc2ccccc2)C(C)C)C=C[C@@H]1OC(C)=O
z-score [1]: -2.02 (inactive)
composite z-score [2]: -0.313
z-score [3]: 1.25 (inactive)
z-score [4]: 0.412 (inactive)
z-score [5]: 1.01 (inactive)
z-score [6]: 0.367 (inactive)
z-score [7]: -0.297
z-score [8]: -0.953 (inactive)
z-score [9]: -0.218 (inactive)
z-score [10]: -2.17
z-score [11]: -0.606
z-score [12]: -0.52
z-score [13]: -0.737
z-score [14]: -0.09
z-score [15]: -0.5
z-score [16]: -1.26
z-score [17]: -0.801 (inactive)
z-score [18]: -0.0185
z-score [19]: 0.0314
z-score [20]: 0.0793 (inactive)

COc1cccc([C@H]2Oc3ccc(OC)cc3C(=NO[C@H](C)c3cn([C@@H]4COC[C@H]4O)nn3)[C@@H]2O)c1
z-score [1]: -1.79 (inactive)
composite z-score [2]: -0.235
z-score [3]: 0.162 (inactive)
z-score [4]: -1.17 (inactive)
z-score [5]: 1.91 (inactive)
z-score [6]: -1.69 (inactive)
z-score [7]: 0.444
z-score [8]: -0.683 (inactive)
z-score [9]: -0.721 (inactive)
z-score [10]: -3.94
z-score [11]: -1.3
z-score [12]: 0.67
z-score [13]: -0.428
z-score [14]: -0.717
z-score [15]: -0.786
z-score [16]: -0.832
z-score [17]: 0.839 (inactive)
z-score [18]: 0.161
z-score [19]: -0.761
z-score [20]: -0.481 (inactive)

CCN1C(=O)[C@H]2[C@H]3[C@H](O)C=CC(=O)[C@@H]3CC[C@H]2C1=O
z-score [1]: -0.474 (inactive)
composite z-score [2]: -0.265
z-score [3]: -0.441 (inactive)
z-score [4]: -0.343 (inactive)
z-score [5]: -0.795 (inactive)
z-score [6]: -0.21 (inactive)
z-score [7]: 0.176
z-score [8]: 0.0244 (inactive)
z-score [9]: -0.0152 (inactive)
z-score [10]: -0.204
z-score [11]: 0.331
z-score [12]: 0.368
z-score [13]: 0.733
z-score [14]: -0.434
z-score [15]: 0.197
z-score [16]: 0.234
z-score [17]: -0.661 (inactive)
z-score [18]: -0.408
z-score [19]: 1.5
z-score [20]: 0.459 (inactive)

O=C1O[C@@H](c2ccccc2)[C@@H](c2ccccc2)N2[C@@H](c3ccccc3OCCO)[C@]3(C(=O)Nc4ccc(C#CCCO)cc43)[C@@H](C(=O)O)[C@H]12
z-score [1]: 0.0825 (inactive)
composite z-score [2]: 1.66
z-score [3]: 1.32 (inactive)
z-score [4]: -2.1 (inactive)
z-score [5]: 0.152 (inactive)
z-score [6]: -2.06 (inactive)
z-score [7]: 1.47
z-score [8]: 0.559 (inactive)
z-score [9]: -0.438 (inactive)
z-score [10]: -0.847
z-score [11]: -0.622
z-score [12]: 1.78
z-score [13]: -0.173
z-score [14]: -1.43
z-score [15]: -1.98
z-score [16]: 0.259
z-score [17]: -0.881 (inactive)
z-score [18]: -0.231
z-score [19]: -0.641
z-score [20]: -0.0647 (inactive)

C#CCCCON=C1C[C@@H](O)[C@@H](O)[C@@H]2[C@@H]3C(=O)N(Cc4ccccc4)C(=O)[C@@H]3CC[C@H]12
z-score [1]: 0.362 (inactive)
composite z-score [2]: -0.111
z-score [3]: 1.38 (inactive)
z-score [4]: -0.506 (inactive)
z-score [5]: 0.659 (inactive)
z-score [6]: -1.29 (inactive)
z-score [7]: 0.69
z-score [8]: 0.162 (inactive)
z-score [9]: 0.196 (inactive)
z-score [10]: -0.36
z-score [11]: 0.416
z-score [12]: 0.798
z-score [13]: -0.969
z-score [14]: 0.772
z-score [15]: 0.477
z-score [16]: 0.843
z-score [17]: 0.381 (inactive)
z-score [18]: 0.379
z-score [19]: -0.901
z-score [20]: 0.97 (inactive)
